# Most compounds without a hit are left out; they make up all but 12% or so of the library.
# PLK1 PBD block = inhibitors of human PLK1 polo-box domain binding | P53350 | Potency, µM, for the others: max response, negative = inhibition, usual class: inhibitors | Plk1 PBD binding of FITC phosphopeptide, fluorescence polarization | AID 720504 | 360,000 compounds, 2.8% hits; also: series mostly up to about 57 µM; % is scaled to controls: 0 for no effect and ±100 for the full control effect; nearly all actives have a fitted effect of over 65% in size
# HP1b binding inh = blocks HP1-beta chromodomain binding to methylated histone tails | P83916 | AlphaScreen HP1-beta / biotin-H3K9me3 peptide binding | Potency, µM (highest dose often 114 µM), inactives show top-dose activity change, negative = inhibition, most hits filed as inhibitors | 390,000 compounds, 0.56% hits; also: nearly all actives have a fitted effect of over 70% in size
# Target sequence (P83916 whole entry, looked up): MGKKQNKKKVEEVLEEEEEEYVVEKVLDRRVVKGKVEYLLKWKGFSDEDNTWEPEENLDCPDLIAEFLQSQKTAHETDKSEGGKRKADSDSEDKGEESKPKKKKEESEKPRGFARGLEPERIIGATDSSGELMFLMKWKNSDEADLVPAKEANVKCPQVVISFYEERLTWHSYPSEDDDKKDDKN
#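 HP1-beta protein (50 nM final) preincubated 30 min at room temperature with biotinylated H3(1-18)K9me3 peptide (50 nM) in PBS pH 7.4, 0.01% Tween-20, then compound added for 30 min. AlphaScreen streptavidin donor/nickel chelate acceptor beads (10 ug/mL final), 30 min dark, luminescence read.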
# JMJD2A Tudor inh = blocks the human JMJD2A Tudor domain. O75164. AlphaScreen JMJD2A-Tudor / H3K4me3 peptide binding. Potency, µM (highest dose often 114 µM), for inactives: at the highest dose activity change, negative = inhibition, usual class: inhibitors. 390,000 compounds, 4.4% hits. AID 504339; also: % is scaled to controls: 0 for no effect and ±100 for the full control effect; nearly all actives have a fitted effect of over 50% in size
# G9a block = blocks human histone lysine methyltransferase G9a; Q96KQ7; G9a H3K9 monomethylation, AlphaScreen, 2 h; Potency, µM (series often up to 102 µM), without a hit: at the top dose activity, negative = inhibition, usual class: inhibitors; 350,000 compounds, 8.8% hits; AID 504332; also: % is scaled to controls: 0 for no effect and ±100 for the full control effect; nearly all actives have a fitted effect of over 75% in size
# Target sequence (Q96KQ7 913-1193 limits assumed): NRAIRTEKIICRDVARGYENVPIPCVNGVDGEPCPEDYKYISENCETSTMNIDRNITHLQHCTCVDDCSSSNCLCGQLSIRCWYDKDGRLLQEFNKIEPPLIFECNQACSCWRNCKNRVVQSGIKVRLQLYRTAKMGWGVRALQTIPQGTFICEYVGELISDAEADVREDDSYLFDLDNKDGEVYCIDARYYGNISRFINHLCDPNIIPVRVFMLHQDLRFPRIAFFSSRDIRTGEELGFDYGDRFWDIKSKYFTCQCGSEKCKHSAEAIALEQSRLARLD
#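 Readings reflect AlphaScreen signal from monomethyl-H3K9 antibody detection. HMT at 20 nM; substrate b-H3K9 500 nM; cofactor SAM 20 uM; 2 h RT reaction; compounds tested as titrations in qHTS with 15 min preincubation.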
# BAZ2B inh = blocks human BAZ2B; Q9UIF8; AlphaScreen BAZ2B-H3K14Ac peptide displacement; Potency, µM (series often up to 114 µM), for inactives: at the highest dose activity change, negative = inhibition, most hits filed as inhibitors; 360,000 compounds, 4.4% hits; AID 504333; also: % is scaled to controls: 0 for no effect and ±100 for the full control effect; nearly all actives have a fitted effect of over 60% in size
#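 Protein-peptide AlphaScreen: BAZ2B 50 nM, b-H3K14Ac 50 nM, 1x PBS pH 7.4 + 0.01% Tween-20. Preincubation 30 min RT; cpd 30 min RT (top 110 uM); beads 20 min RT, light-protected.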
# Sfp PPTase inh = inhibitors of Bacillus subtilis Sfp phosphopantetheinyl transferase; Q9F4F7; Biochemical Sfp PPTase activity, qHTS; Potency, µM, without a hit: largest response in the series, negative = inhibition, most hits filed as inhibitors; 310,000 compounds, 3.5% hits; AID 1490;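 also: the enzyme is Sfp with the accession as filed and its product quenches rhodamine fluorescence; 0% = enzyme reaction without inhibitor and -100% = no enzyme wells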
#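 Reaction rates are the 30-min fluorescence difference (ex 525, em 598 nm) in wells containing 15 nM Sfp, 5 uM rhodamine-CoA and 12.5 uM BHQ-2-YbbR at pH 7.6 with 10 mM MgCl2.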
# Starred values were filed as active, the others as inactive; ? = inconclusive; / = not tested or not shown; [ ] = remark or other dose. Calls follow the shape of the dose curve; as a rule, active = well fitted curve in the direction sought with a large enough effect; inconclusive = small, poorly fitted or top-dose-only effect, or another doubt; inactive = no such curve, though single readings can be large; an effect the other way counts as inactive or inconclusive. Potency is read from the fitted curve at half-maximal effect.
SMILES,PLK1 PBD block,HP1b binding inh,JMJD2A Tudor inh,G9a block,BAZ2B inh,Sfp PPTase inh
COC(=O)c1c(-c2cccs2)csc1NC(=O)COc1ccc(C(C)(C)C)cc1,/,-16.6%,-8.3%,3.98µM*,-15.0%,/
O=C(CC[C@H]1O[C@@H](n2cnc3c(NC(=O)c4ccccc4)ncnc32)[C@H](O)[C@@H]1O)N[C@@H](CO)Cc1c[nH]c2ccccc12,-2.4%,/,/,/,/,/
O=C(Cc1ccccc1)Nc1sc2c(c1C(=O)Nc1ccccc1Cl)CCCC2,/,-2.3%,-13.4%,7.08µM*,-3.8%,/
Fc1ccc(C2CCNCC2COc2ccc3c(c2)OCO3)cc1 (stereo not given),-23.2%,?,?,50.1µM*,?,-2.4%
Cc1ccc2nc(N3C(=O)C(O)=C(C(=O)c4ccc(C)o4)C3c3ccc(O)cc3)sc2c1 (stereo not given),?,-9.5%,-46.1%,?,?,/
O=C1NC2=C(CCc3ccccc32)C(c2ccccc2)N1 (stereo not given),-23.0%,45.0%,-17.1%,44.7µM*,-2.7%,8.2%
CC(=O)c1ccc(NC(=O)c2ccc(-n3cnnn3)cc2)cc1,-1.0%,18.6%,-13.4%,?,0.1%,/
O=C(CNC(=O)c1ccc2c(c1)OCO2)N/N=C/c1cc(Br)ccc1O,-7.1%,12.9%,?,79.4µM*,-9.1%,20.0%
O=C1CC(c2ccco2)CC2=C1C(c1cccnc1)n1nc(C(F)(F)F)nc1N2 (stereo not given),/,-14.3%,?,/,/,/
COC(=O)c1cccc(NS(=O)(=O)c2cccs2)c1C,-0.9%,7.8%,-4.6%,11.5%[59 µM],2.2%,2.3%
O=c1cc(-c2ccccc2)[nH]n2cnnc12,-10.6%,35.4%,-4.5%,?,-27.8%,3.2%
COc1cccc(NC(=O)CN(C)C(C)C(=O)NC(=O)NC2CCCCC2)c1 (stereo not given),-3.8%,35.7%,-8.7%,-16.9%[59 µM],3.8%,/
CC(C1SC(=S)NC1=O)C1SC(=S)NC1=O (stereo not given),2.12µM*,/,/,/,/,/
COCCC(=O)N1CCC(C(=O)Nc2ccc(Oc3ccccc3)nc2)CC1,-8.6%,28.7%,-9.0%,21.0%[59 µM],-2.0%,10.3%
Cc1ccc2c(N)c(C(=O)N(c3ccccc3)c3ccccc3)sc2n1,-4.9%,35.1%,-5.3%,14.1µM*,-12.9%,?
COc1cccc(CNc2nc(Cl)nc3nc[nH]c23)c1,/,29.4%,-10.6%,/,/,/
Cc1ccc2nc(NC(=O)CSc3cc(C)[nH]c(=O)n3)sc2c1,/,63.7%,-18.2%,?,-24.1%,/
CNC(=S)N/N=C/c1ccc(-c2ccc(C(=O)O)cc2)o1,?,?,-3.7%[11.4 µM],/,?,44.7µM*
CC1(c2ccc(Cl)cc2)NC(=O)N(CC(=O)Nc2ccc(N3CCCCC3)cc2)C1=O (stereo not given),-14.1%,-23.5%,?,50.1µM*,?,/
CN(C)c1ccc(C(=O)/C=C/c2ccco2)cc1,-14.7%,-49.8%,-29.8%,12.6µM*,50.1µM*,50.1µM*
CCC1C(O)=C(c2ccccn2)C(=N)N1c1ccccc1 (stereo not given),-13.4%,24.8%,-20.8%,22.4µM*,?,-12.1%
CC[C@@H](NCCCn1cnc2c(SC)ncnc21)c1ccccc1,-0.1%,/,/,/,/,/
Cc1ccc(NC(=O)[C@H](CC(C)C)NC(=O)[C@@H]2Cc3ccccc3CN2)cc1,-5.0%,14.7%,-24.3%,31.6µM*,?,17.0%
CCOc1ccc(CSC(CC(=O)O)C(=O)O)cc1 (stereo not given),-15.5%,47.0%,-4.2%,/,79.4µM*,-6.1%
Cc1cc([N+](=O)[O-])cc([N+](=O)[O-])c1NCC(C)C,-7.0%,39.8µM*,44.7µM*,15.8µM*,12.6µM*,-4.1%
SMILES,PLK1 PBD block,HP1b binding inh,JMJD2A Tudor inh,G9a block,BAZ2B inh,Sfp PPTase inh
Cc1c(NC(=O)c2c(N)sc3c2CCCC3)c(=O)n(-c2ccccc2)n1C,?,23.8%,-13.1%,?,10.4%,28.2µM*
CCOC(=O)CC(NS(=O)(=O)c1ccc2[nH]c(=O)sc2c1)c1ccc(C)cc1 (stereo not given),-7.5%,44.6%,-21.1%,6.9%,3.8%,11.9%
COc1ccc(/C(O)=C2/C(=O)C(=O)N(CCCN3CCOCC3)C2c2ccc(OC)cc2)cc1 (stereo not given),-6.2%,29.4%,3.6%,/,-9.6%,-1.5%
Cc1nc(-c2ccc(S(=O)(=O)Nc3ccc(C)c(C)c3)s2)cs1,/,/,-17.0%,/,/,/
CCCCc1ccc(C2C(C#N)=C(N)SC(N)=C2C#N)s1,/,/,/,?,50.1µM*,56.2µM*
O=C(Nc1cccc(Cl)c1)c1ccccc1,-13.3%,45.9%,-4.3%,8.2%[12.7 µM],4.6%,/
CN(C)c1nc(=NCc2cccs2)ss1,5.32µM*,18.8%,?,/,/,/
CCOC(=O)COn1c(=O)c(-c2cccs2)[n+]([O-])c2ccccc21,?,21.9%,-15.7%,?,?,10µM*
Oc1c(C=NCc2ccccc2)sc2ccccc12,-13.3%,?,89.1µM*,?,?,10.5%
CC(=O)Nc1ccc(S(=O)(=O)N2CCN(S(=O)(=O)c3ccc(NC(C)=O)cc3)CC2)cc1,-3.0%,23.9%,-5.6%,-23.9%,0.3%,-4.7%
CC(Oc1ccc(F)cc1)C(=O)Nc1nc(-c2ccccn2)cs1 (stereo not given),-10.8%,6.7%,35.5µM*,?,44.7µM*,/
OCCNc1cnc2ccccc2n1,11.9µM*,-2.1%,-28.6%[11.4 µM],2.8%,-11.4%,15.0%
Cc1nc2ccccc2n1CCC(=O)O,0.7%,41.7%,12.6%,-74.4%,-30.0%,8.4%
OC(CNCCc1ccc(Cl)cc1)COCc1ccco1 (stereo not given),-5.1%,?,7.08µM*,22.4µM*,?,-27.0%
C/C(=N\Nc1nc(C(C)(C)C)cs1)c1ccc(O)cc1,?,-22.0%,?,31.6µM*,?,50.1µM*
COc1ccccc1CN1CCCCC1C(=O)O (stereo not given),1.9%,57.1%,35.5µM*,-24.9%,-9.0%,15.5%
CCOC(=O)c1c(C)c(C(=O)NCC2CCCO2)c(C)n1CC (stereo not given),-6.7%,18.5%,-5.8%,6.0%[59 µM],2.1%,-3.1%
CCOC(=O)N1CCN(c2c(NCCCN(C)c3ccccc3)c(=O)c2=O)CC1,9.8%,26.3%,-24.8%,?,-5.6%,14.0%
